Test results reported in ChEMBL document CHEMBL5308504, “Tm Shift (DSF) assay results for EUbOPEN Chemogenomics Library” (2023).
Where “and” joins values, the source holds several entries; their conditions need not be identical. Equal values may be shown once.

Assays:
Details in all cases: Compound concentration 20.0 uM, Protein concentration 2.0 uM, Result type QC Liability
[1] = target: Tyrosine-protein kinase ABL1 (Homo sapiens) (UniProt P00519)
[2] = target: Cyclin-dependent kinase 2 (Homo sapiens) (UniProt P24941)
[3] = target: Casein kinase I isoform delta (Homo sapiens) (UniProt P48730)
Chain of Casein kinase I isoform delta (Homo sapiens) (P48730 whole entry, looked up, canonical isoform): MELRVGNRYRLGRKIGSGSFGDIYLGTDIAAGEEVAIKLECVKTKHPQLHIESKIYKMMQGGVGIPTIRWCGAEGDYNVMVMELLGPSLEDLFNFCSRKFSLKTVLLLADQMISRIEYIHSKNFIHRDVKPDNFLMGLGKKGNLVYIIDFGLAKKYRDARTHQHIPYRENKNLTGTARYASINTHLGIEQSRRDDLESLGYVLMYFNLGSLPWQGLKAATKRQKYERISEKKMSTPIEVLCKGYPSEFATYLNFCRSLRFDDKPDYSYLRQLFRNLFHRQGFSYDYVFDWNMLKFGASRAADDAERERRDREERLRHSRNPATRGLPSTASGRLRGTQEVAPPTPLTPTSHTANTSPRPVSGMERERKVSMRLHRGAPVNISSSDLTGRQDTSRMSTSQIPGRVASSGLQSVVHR

[4] = target: Glycogen synthase kinase-3 beta (Homo sapiens) (UniProt P49841)
Chain of Glycogen synthase kinase-3 beta (Homo sapiens) (P49841 whole entry, looked up): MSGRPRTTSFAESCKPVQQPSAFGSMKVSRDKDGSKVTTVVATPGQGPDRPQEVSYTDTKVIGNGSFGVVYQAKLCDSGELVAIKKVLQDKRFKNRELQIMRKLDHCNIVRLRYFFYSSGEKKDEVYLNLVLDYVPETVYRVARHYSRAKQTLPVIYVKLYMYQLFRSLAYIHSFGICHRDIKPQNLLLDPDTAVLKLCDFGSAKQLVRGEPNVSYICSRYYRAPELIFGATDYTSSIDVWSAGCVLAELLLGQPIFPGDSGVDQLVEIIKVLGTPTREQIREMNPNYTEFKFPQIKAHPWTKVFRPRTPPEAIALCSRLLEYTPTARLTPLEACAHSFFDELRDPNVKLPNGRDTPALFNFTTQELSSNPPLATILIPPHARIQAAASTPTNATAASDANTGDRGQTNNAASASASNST

[5] = target: Mitogen-activated protein kinase 1 (Homo sapiens) (UniProt P28482)
Chain of Mitogen-activated protein kinase 1 (Homo sapiens) (P28482 whole entry): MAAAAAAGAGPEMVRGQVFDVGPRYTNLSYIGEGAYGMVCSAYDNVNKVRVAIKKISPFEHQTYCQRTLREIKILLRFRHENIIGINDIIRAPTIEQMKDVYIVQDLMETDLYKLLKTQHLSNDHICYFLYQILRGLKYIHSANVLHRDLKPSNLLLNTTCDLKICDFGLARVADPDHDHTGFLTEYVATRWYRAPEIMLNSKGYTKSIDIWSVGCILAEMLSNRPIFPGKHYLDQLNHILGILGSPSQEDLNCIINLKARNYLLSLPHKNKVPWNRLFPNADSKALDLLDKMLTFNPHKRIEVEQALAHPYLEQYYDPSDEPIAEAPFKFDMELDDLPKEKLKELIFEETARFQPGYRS

[6] = target: T1, Aurora kinase A (Homo sapiens) (UniProt O14965)
T1 sequence (whole entry): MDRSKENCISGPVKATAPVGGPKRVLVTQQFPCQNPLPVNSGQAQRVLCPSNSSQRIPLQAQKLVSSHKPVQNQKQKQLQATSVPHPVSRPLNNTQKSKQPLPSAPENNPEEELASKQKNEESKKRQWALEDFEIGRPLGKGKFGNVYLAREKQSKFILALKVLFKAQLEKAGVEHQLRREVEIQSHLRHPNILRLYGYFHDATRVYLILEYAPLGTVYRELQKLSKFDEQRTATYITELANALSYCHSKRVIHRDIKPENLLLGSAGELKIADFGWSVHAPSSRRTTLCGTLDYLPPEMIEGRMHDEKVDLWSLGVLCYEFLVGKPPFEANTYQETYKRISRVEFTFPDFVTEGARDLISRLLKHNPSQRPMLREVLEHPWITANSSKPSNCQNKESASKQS

Chain of Tyrosine-protein kinase ABL1 (Homo sapiens) (P00519 whole entry): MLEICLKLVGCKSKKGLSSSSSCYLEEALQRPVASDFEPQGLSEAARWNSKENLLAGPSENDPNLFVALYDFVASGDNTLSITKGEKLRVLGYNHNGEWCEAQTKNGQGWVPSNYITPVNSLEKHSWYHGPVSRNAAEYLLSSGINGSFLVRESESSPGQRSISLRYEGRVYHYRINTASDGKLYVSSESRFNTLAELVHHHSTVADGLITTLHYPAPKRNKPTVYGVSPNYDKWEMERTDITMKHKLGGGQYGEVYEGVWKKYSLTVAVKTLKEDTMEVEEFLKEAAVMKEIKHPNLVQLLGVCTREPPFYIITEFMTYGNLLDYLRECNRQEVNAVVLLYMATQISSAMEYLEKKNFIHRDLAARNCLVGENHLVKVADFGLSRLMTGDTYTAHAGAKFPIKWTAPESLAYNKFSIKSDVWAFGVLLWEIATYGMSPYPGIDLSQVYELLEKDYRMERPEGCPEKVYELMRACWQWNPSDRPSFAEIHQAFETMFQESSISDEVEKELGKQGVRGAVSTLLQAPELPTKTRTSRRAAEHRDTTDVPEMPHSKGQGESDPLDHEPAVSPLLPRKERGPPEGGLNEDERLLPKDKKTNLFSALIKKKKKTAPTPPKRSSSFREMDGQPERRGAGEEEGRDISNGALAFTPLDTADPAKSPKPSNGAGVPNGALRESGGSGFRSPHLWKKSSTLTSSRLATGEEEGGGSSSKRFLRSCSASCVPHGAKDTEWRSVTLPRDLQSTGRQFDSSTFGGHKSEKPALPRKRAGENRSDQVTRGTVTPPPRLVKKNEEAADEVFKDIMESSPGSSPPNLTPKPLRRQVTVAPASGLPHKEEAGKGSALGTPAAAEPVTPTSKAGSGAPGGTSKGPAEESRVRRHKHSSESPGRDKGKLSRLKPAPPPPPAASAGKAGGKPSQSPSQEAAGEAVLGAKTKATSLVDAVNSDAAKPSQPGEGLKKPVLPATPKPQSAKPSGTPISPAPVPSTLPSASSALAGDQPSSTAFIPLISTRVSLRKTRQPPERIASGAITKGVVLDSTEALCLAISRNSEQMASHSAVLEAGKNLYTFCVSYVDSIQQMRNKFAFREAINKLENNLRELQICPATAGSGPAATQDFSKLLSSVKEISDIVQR

Structure (SMILES) | ΔTm [1] | ΔTm [2] | ΔTm [3] | ΔTm [4] | ΔTm [5] | ΔTm [6]
CN(C(=O)c1ccccc1)c1ccc2c(c1)[nH]/c(=N\C(=O)c1ccc(Br)s1)n2CCC(N)=O | 3.94 °C | 0.69 °C | 6.56 °C | 0.89 °C | 0.41 °C | 3.75 °C
CC(C)N(CCCCOCC(=O)O)c1cnc(-c2ccccc2)c(-c2ccccc2)n1 | 0.75 °C | -0.83 °C | 0.48 °C | 0.74 °C | -0.32 °C | -1.44 °C
O=C(O)CCCCN(CCc1cc(F)ccc1OCc1ccc(-c2ccc(C(F)(F)F)cc2)cc1)Cc1ccc(C(=O)O)cc1 | 0.64 °C | -0.19 °C | 0.21 °C | -1.11 °C | -0.69 °C | 0.32 °C
CN(C)[C@H]1CCc2nc(NC(=O)c3cccc(Cn4cc(-c5ccc(C#N)cc5)cn4)c3)sc2C1 | 0.14 °C | 0.68 °C | 0.36 °C | 0.72 °C | 0.35 °C | 0.61 °C
CNC(=O)c1c[nH]c2ccc(Nc3nccc(-c4ccccn4)n3)cc12 | 2 °C | 1.28 °C | 0.6 °C | 2.67 °C | 0.16 °C | 1.47 °C
CC(C)NC(=O)[C@H]1CCC[C@H]1Nc1nc(Nc2ccc(C(=O)N(C)C3CCN(C)CC3)cc2)ncc1Cl | 10.3 °C and 6.45 °C | 1.23 °C and 1.13 °C | 0.47 °C and 0.12 °C | 0.76 °C and -0.38 °C | 0.47 °C and 0.79 °C | 15.7 °C and 14.3 °C
O=C(Cc1ccccc1)Nc1nnc(N2CC[C@@H]3[C@H]2CN3c2cccnn2)s1 | 0.18 °C | 0.43 °C | -0.16 °C | -0.46 °C | 0.3 °C | -0.66 °C
CN(C)C(=O)Cn1cc(-c2ccc(-c3cncc4ccccc34)cc2)cn1 | 3.4 °C | 0.46 °C | 1.89 °C | 0.72 °C | -0.64 °C | 2.96 °C
CCOCCn1cc(C(=O)Nc2ccc(-n3nc(-c4cccnc4)cc3C(F)(F)F)cn2)ccc1=O | 0.3 °C | -1.4 °C | 0.33 °C | -0.71 °C | -0.58 °C | 0.16 °C
C=C1/C(=C\C=C2/CCC[C@]3(C)[C@@H]([C@H](C)CCCC(C)(C)O)CC[C@@H]23)C[C@@H](O)C[C@@H]1O | -0.27 °C | -4.7 °C | 0 °C | -6.39 °C | -0.74 °C | -10 °C
CC(F)(F)CN1C(=O)c2[nH]nc(-c3cccc4[nH]c(=O)oc34)c2C1c1ccc(Oc2cc(C(F)(F)F)cc(C(F)(F)F)c2)cc1 (centres undefined) | 0.76 °C | 0.46 °C | 4.37 °C | -4.17 °C | 1.19 °C | 0 °C
C1=Cc2ccccc2C(=C2CCN(CCCCc3nnn[nH]3)CC2)c2ccccc21 | -0.16 °C | 0.18 °C | -0.15 °C | 0.27 °C | -0.08 °C | -0.37 °C
CN(c1ccc(C(F)(F)F)cc1)S(=O)(=O)c1ccc(C(=O)Nc2nc(-c3ccccn3)cs2)cc1 | 7.05 °C | 10.4 °C | 5.15 °C | 13.4 °C | 1.92 °C | 9.24 °C
O=C(O)c1ccc2c(c1)nc(NCc1ccccc1)c1ncncc12 | 0.29 °C | 1.34 °C | 0.62 °C | 1.21 °C | 0.05 °C | 1.85 °C
CN(C1CCc2c(c3ccccc3n2CC(=O)O)C1)S(=O)(=O)c1ccc(F)cc1 (centres undefined) | 0.59 °C | 0.46 °C | -0.23 °C | 0 °C | -0.11 °C | 0.35 °C
Cc1c(N2CCNCC2)nc2ccc(Br)cc2c1C(=O)NC[C@H](CCC(=O)O)c1ccccc1Cl | 0.01 °C | 0.4 °C | 0.62 °C | 0.03 °C | 0.18 °C | 0.41 °C
CN1CC(=O)N(C)c2cnc(Nc3ccc(NC(=O)Nc4cccc(C(=O)O)c4)cc3)nc21 | 0.56 °C | -0.17 °C | 0.58 °C | 1.43 °C | 0.43 °C | 2 °C
Cc1cc(-c2cnc(N)c3c(-c4ccc5scnc5c4)csc23)n(C)n1 | 7.77 °C | -0.21 °C | 0.67 °C | -0.81 °C | -0.07 °C | -0.03 °C
N#Cc1ccc(COc2ccc(Br)cc2CNCCO)cn1 | 0.3 °C | 0.22 °C | 0.13 °C | -0.56 °C | 0.45 °C | -1 °C
CN[C@@H]1CC[C@@H](c2ccc(Cl)c(Cl)c2)c2ccccc21 | -0.02 °C | 0.01 °C | 0.01 °C | -0.7 °C | 0 °C | -0.47 °C
c1ccc(C(OC2CCN(CCCc3nnn[nH]3)CC2)c2ccccc2)cc1 | 0.21 °C | 0.54 °C | -0.14 °C | 0.65 °C | -0.05 °C | -0.34 °C
CNc1[nH]c(Nc2ccc(C(=O)N3CCOCC3)cc2OC)nc2ncc(Cl)c1-2 | 0.1 °C | -0.26 °C | 4.5 °C | -1.11 °C | 0.86 °C | 1 °C
Cc1cc(OC2CCS(=O)(=O)CC2)cc(C)c1-c1cccc(COc2ccc(C(=O)O)c(F)c2)c1 | 0.14 °C | -1.08 °C | 0.23 °C | -0.54 °C | 0.7 °C | -1.19 °C
CCCNc1ccc2ncc(-c3ccncc3)n2n1 | 5.22 °C | 4.76 °C | 5.6 °C | 4.07 °C | 1.16 °C | 6.52 °C
Cc1cc(CN)cc(C)c1-c1ncn(C)c1-c1ccnc2cc(F)ccc12 | -0.08 °C | 0.32 °C | 0.37 °C | -0.11 °C | 0.29 °C | 0.25 °C

Structure (SMILES) | ΔTm [1] | ΔTm [2] | ΔTm [3] | ΔTm [4] | ΔTm [5] | ΔTm [6]
COc1cc(CN(CCN)C(=O)N[C@@H](C)c2ccccc2)ccc1OCc1ccccc1 | 0.76 °C | 1.02 °C | 0.16 °C | -0.67 °C | 0.02 °C | 0.4 °C
C=CC(=O)Nc1cccc(C)c1Nc1ncc2cc(-c3c(Cl)c(OC)cc(OC)c3Cl)ccc2n1 | 0.49 °C | 0.87 °C | 0.34 °C | -1.24 °C | -3.69 °C | -2.08 °C
CC(C)C(=O)N[C@@H]1CCN(C(=O)Nc2nc3c(s2)-c2nc(-c4ccccc4Cl)ncc2CC3)C1 | 2.72 °C | 0.75 °C | 2.85 °C | 0.38 °C | 0.99 °C | 2.98 °C
Cc1c(NC(=O)c2ccc(C(C)(C)C)cc2)cccc1-c1cn(C)c(=O)c(Nc2ccc(C(=O)N3CCOCC3)cc2)n1 | 0.18 °C | -0.38 °C | 0.35 °C | -2.28 °C | -1.15 °C | 1.86 °C
O=C1CN(c2ccccc2F)C(NCCN2CCOCC2)=C1c1nc2cc(Br)ccc2c(=O)[nH]1 | 0.38 °C | 0.68 °C | 0.32 °C | 0.31 °C | 0.23 °C | 0.17 °C
CN1C(=O)c2c(nn(Cc3ccc(-c4cccc(F)n4)cc3)c2Nc2ccccc2)N2C1=N[C@@H]1CCC[C@@H]12 | 0.4 °C | 0 °C | 0.16 °C | 3.99 °C | -0.56 °C | -0.49 °C
CN(C)CCC[C@@]1(c2ccc(F)cc2)OCc2cc(C#N)ccc21 | 0.61 °C | 0.64 °C | -0.32 °C | -0.03 °C | 0.7 °C | -0.23 °C
CCCCNc1ncc2c(-c3ccc(CN4CCN(C)CC4)cc3)cn([C@H]3CC[C@H](O)CC3)c2n1 | 11.7 °C | 5.95 °C | 2.72 °C | 4.8 °C | 0.43 °C | 13.5 °C
Fc1ccc(Cl)cc1-c1nc(Nc2ccncc2)c2nccnc2n1 | 0.4 °C | 1.19 °C | 2.24 °C | 0.58 °C | 0.56 °C | -0.16 °C
CN1CCc2cc(Nc3ncc(C(F)(F)F)c(NCc4cc[nH]n4)n3)ccc2C1 | 5.79 °C | 7.99 °C | 2.14 °C | 6.33 °C | 1.88 °C | 11.3 °C
Cc1cc(CN(CC(=O)Nc2ccc(Cl)cc2Cl)C2CCCCC2)ccc1OCC(=O)O | -1.67 °C | -2.21 °C | -0.47 °C | -3.13 °C | -1.06 °C | -2 °C
O=C(Nc1ccc(N2CCC(C(=O)N3CCOCC3)CC2)cc1)c1cnc(Oc2ccccc2)nc1 | 0.2 °C | 0.87 °C | 0.06 °C | -0.13 °C | 0.13 °C | -0.24 °C
CCc1nc(-c2cccc(C)c2)c(-c2ccncc2)s1 | 1.94 °C | -0.27 °C | 3.88 °C | 3.39 °C | 0.28 °C | -0.09 °C
COc1ccccc1-c1cc(Nc2cccc(CS(N)(=O)=O)c2)ncn1 | 2.06 °C | 2.08 °C | -0.11 °C | 4.1 °C | -0.04 °C | 0.53 °C
CN(C)C/C=C/C(=O)Nc1cccc(S(=O)(=O)N2CCC(NC(=O)c3n[nH]cc3NC(=O)c3c(Cl)cc(Cl)cc3Cl)CC2)c1 | 3.66 °C | 11.4 °C | 2.28 °C | 10.9 °C | 1.34 °C | 2.6 °C
O=C(NCCN1CCOCC1)c1ccc2nn(CCOc3ccc(Cl)cc3)cc2c1 | 0.88 °C | 0.59 °C | 0.35 °C | -0.24 °C | 0.56 °C | 0.05 °C
N#CC[C@H](C1CCCC1)n1cc(-c2ncnc3[nH]ccc23)cn1 | 3.71 °C | 1.43 °C | 2.02 °C | 4.04 °C | 0.74 °C | 5.6 °C
CN(C)[C@H]1C[C@H](n2cnc(-c3ccc(F)cn3)c2-c2ccnc3[nH]ccc23)C1 | 0.17 °C | 0.4 °C | 4.93 °C | -0.83 °C | 0.21 °C | -0.76 °C
CC(C=CC1=C(C)CCCC1(C)C)=CC=CC(C)=CC(=O)O | 0.39 °C | 0.25 °C | 0.93 °C | -0.56 °C | 0.1 °C | -3.01 °C
O=C(Nc1cccc(C(F)(F)F)c1)c1cccc(-n2cc(-c3ccco3)nn2)c1 | 0.46 °C | 0.62 °C | -5.13 °C | -7.24 °C | -10.6 °C | -2.64 °C
CC(C)S(=O)(=O)c1ccccc1Nc1nc(N[C@@H]2CCCN(CCCCCCCNC(=O)COc3cccc4c3C(=O)N(C3CCC(=O)NC3=O)C4=O)C2)ncc1Cl (some centres undefined) | 8.06 °C | 4.21 °C | 3.26 °C | 11.1 °C | 3.07 °C | 10.6 °C
COc1ccccc1N1CCN(c2ncnc3c2cnn3-c2ccccc2)CC1 | 0.32 °C | -0.17 °C | 0.84 °C | -0.28 °C | -0.07 °C | -0.16 °C
CC(C)S(=O)(=O)c1ccccc1Nc1nc(N[C@@H]2CCCN(CCCCCCCNC(=O)COc3cccc4c3C(=O)N(C3CCC(=O)N(C)C3=O)C4=O)C2)ncc1Cl (some centres undefined) | 1.22 °C | 1.08 °C | 1.07 °C | 8.52 °C | 0.83 °C | 7.69 °C
Cc1sc(C(=O)c2cncnc2N[C@@H]2C[C@H](COS(N)(=O)=O)[C@@H](O)C2)cc1[C@@H]1NCCc2ccc(Cl)cc21 | 0.37 °C | 0.66 °C | -0.59 °C | 0.3 °C | -0.53 °C | -0.27 °C
